Bioassay records: PubChem BioAssay, several laboratories
Rows were chosen to be rich in hits. Some 3.9% of all compounds tested hit in one or more screens of this group.
3CLpro inhibitor = SARS-CoV 3CLpro protease inhibition; AID 1706; recombinant SARS-CoV 3CLpro, quenched FRET peptide cleavage; inhibition, % at 6 µM; 0.14% of 290,000 active; in the data active = inhibition above about 12%
Anthrax LF prot = anthrax lethal factor protease inhibition; 0.12% of 360,000 active; multiplex microsphere protease cleavage assay, LF; inhibition, % at 10 µM; P15917; in the data active = inhibition above about 30%; inconclusive = no clear call, values can overlap the other calls; note: plate controls were buffer without enzyme for full effect and enzyme alone for no effect
Target sequence (P15917 whole entry, looked up): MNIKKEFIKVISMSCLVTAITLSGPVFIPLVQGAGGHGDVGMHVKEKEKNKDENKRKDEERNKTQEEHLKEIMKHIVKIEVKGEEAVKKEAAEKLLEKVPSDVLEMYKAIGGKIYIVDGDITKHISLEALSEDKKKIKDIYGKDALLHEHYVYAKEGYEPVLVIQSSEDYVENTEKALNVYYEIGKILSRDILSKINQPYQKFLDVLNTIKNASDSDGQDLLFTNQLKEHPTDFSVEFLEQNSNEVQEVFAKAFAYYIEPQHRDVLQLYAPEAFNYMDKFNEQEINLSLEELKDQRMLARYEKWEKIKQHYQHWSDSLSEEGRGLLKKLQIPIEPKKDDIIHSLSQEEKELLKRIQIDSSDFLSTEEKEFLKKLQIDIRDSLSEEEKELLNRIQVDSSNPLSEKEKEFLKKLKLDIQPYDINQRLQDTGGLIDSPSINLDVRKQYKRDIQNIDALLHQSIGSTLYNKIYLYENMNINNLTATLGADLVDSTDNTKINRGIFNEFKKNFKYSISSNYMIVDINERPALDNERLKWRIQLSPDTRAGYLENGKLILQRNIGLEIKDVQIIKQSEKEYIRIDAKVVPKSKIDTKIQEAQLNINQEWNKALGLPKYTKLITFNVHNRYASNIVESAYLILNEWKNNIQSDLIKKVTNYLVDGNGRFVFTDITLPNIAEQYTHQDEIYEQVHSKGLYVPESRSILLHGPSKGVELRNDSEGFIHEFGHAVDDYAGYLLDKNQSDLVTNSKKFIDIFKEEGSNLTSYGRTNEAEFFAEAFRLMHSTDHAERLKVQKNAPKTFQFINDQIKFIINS
BoNT-A LC inh2 = blocks Botulinum neurotoxin A light chain protease; multiplex microsphere protease substrate cleavage, flow cytometry; inhibition, % at 10 µM; 0.17% of 360,000 active; in the data active = inhibition above about 30%; inconclusive = no clear call, values can overlap the other calls; note: plate controls were buffer without enzyme for full effect and enzyme alone for no effect
Bead autofluor = compound fluorescence in toxin protease inhibitor counterscreen | compound autofluorescence counterscreen, microsphere flow cytometry; active compounds read high | fluorescence intensity (concentration not given with the values) | 3.1% of 360,000 active | AID 624483; in the data active = fluorescence intensity above about 16000; inconclusive = no clear call, values can overlap the other calls
CCHFV vOTU inh = CCHFV vOTU protease inhibition; AID 651958; inhibition, % at 11.5 µM; 0.55% of 370,000 active; Pep-AMC fluorescence; in the data active = inhibition above about 30%; note: 0% = vehicle wells with enzyme and 100% = no enzyme wells
BoNT-F LC inh = inhibitors of Botulinum neurotoxin F light chain protease; Multiplex microsphere protease cleavage assay, flow cytometry; AID 588497; 0.22% of 360,000 active; inhibition, % at 10 µM; in the data active = inhibition above about 35%, passing the limit was not always enough; inconclusive = no clear call, values can overlap the other calls; note: plate controls were buffer without enzyme for full effect and enzyme alone for no effect
BoNT-A LC CP1 = inhibitors of Botulinum neurotoxin A light chain protease | shares compounds with BoNT-F LC inh | multiplex microsphere protease assay, flow cytometry | inhibition, % at 10 µM | 3% of 720 active | AID 602139; in the data active = inhibition above about 32%
BoNT-F LC CP1 = blocks botulinum neurotoxin F light chain protease; shares compounds with BoNT-F LC inh; multiplex microsphere protease cleavage assay, flow cytometry; inhibition, % at 10 µM; 720 tested, under 10 active
Anthrax LF CP1 = inhibitors of Bacillus anthracis lethal factor protease; multiplex microsphere protease cleavage assay, LF; inhibition, % at 10 µM; AID 602142; 720 tested, under 10 active; shares compounds with BoNT-F LC inh
Starred values were filed as active, the others as inactive; ? = inconclusive; . = no result shown. Unless noted, the rule behind the calls is not given here.

SMILES	3CLpro inhibitor	Anthrax LF prot	BoNT-A LC inh2	Bead autofluor	CCHFV vOTU inh	BoNT-F LC inh	BoNT-A LC CP1	BoNT-F LC CP1	Anthrax LF CP1
O=C(Nc1ccc(CN2CCOCC2)cc1)c1ccc(F)cc1	-4	1	0	3717	11	35*	0	-3	3
Cc1cc(NC(=O)c2ccc(NS(=O)(=O)c3ccccc3)cc2)no1	.	.	.	.	0	.	.	.	.
COc1ccc(-n2cc(CNCCCn3ccnc3)c(-c3cccc(F)c3)n2)cc1	3	-2	4	2583	6	37*	-1	-15	-4
O=C(Nc1ccc(Cl)cc1C(=O)NCC1CCCO1)c1ccc(Cl)cc1Cl (centres undefined)	0	1	0	2486	-6	-6	.	.	.
CCSc1nc2sc3c(c2c(=O)n1C1CCCCC1)CCN(C)C3	.	29	45*	5142	0	11	1	-1	3
COCCCNCCCCOc1ccc(Br)cc1C	7	-1	5	2506	0	36*	5	-10	-2
CN1[C@H](Cc2ccccc2)COc2cccc(F)c2S1(=O)=O	.	.	.	.	3	.	.	.	.
O=C(Nc1ccccc1N1CCOCC1)c1ccc(N2CCOCC2)c([N+](=O)[O-])c1	-1	-2	1	4372	8	8	.	.	.
S=c1[nH]c2cc(Cl)c3cccnc3c2o1	5	-6	-5	3653	5	-15	.	.	.
O=C(CN1CCOCC1)NCCc1ccccc1	3	31*	-1	3531	-2	7	0	0	-1
Cc1cc(N=Cc2c(O)n(-c3ccc4c(c3)OCO4)c(=O)c3ccccc23)ccn1	-5	0	1	3749	-46	19	.	.	.
CCOc1ccc(NC(=O)c2[nH]c(C)c(C(C)=O)c2C)cc1	-1	3	-1	7115	8	35*	-2	-7	-2
Cc1ccc(-n2c(SCC(N)=O)nnc2-c2cnccn2)cc1	-1	36*	-1	3632	-2	?	0	4	0
CCCCNCCOCCOc1ccc(C)cc1[N+](=O)[O-]	3	?	22	?	-3	46*	2	1	1
COc1cccc(CNC(=O)C(CCSC)NS(=O)(=O)c2ccc3c(c2)oc(=O)n3C)c1 (centres undefined)	-3	-3	1	4362	18	37*	0	0	-7
O=C(NC1CSCC1OC(=O)c1ccccc1)c1ccccc1 (centres undefined)	-3	-8	-1	5241	2	3	.	.	.
CCCCCC(=O)Nc1ccc(S(=O)(=O)Nc2cc(OC)nc(OC)n2)cc1	-4	-2	2	3600	9	39*	-1	-2	2
Cc1c(C(=O)O)sc2nc(-c3cccs3)cc(C(F)(F)F)c12	3	-2	-7	3107	-33	-17	-2	-1	-2
Cn1c(=O)c2ccccc2n(C)c1=O	.	.	.	.	-1	.	.	.	.
CC(C)N1CCCCC(NC(=O)c2ccc(Cl)cc2Cl)C1=O (centres undefined)	.	.	.	.	11	.	.	.	.
CCOC(=O)[C@]12CCCCC/C=C\1N(CCc1ccc(Cl)cc1)C(=O)[C@H]2CC(=O)NCc1ccc(OC)c(OC)c1	.	.	.	.	15	.	.	.	.
C=CCc1cccc(CNn2cnnc2)c1O	-3	3	-1	4273	-10	43*	-1	0	-4
Cc1cccc2c1NC(C)CC2C (centres undefined)	-2	40*	34*	2139	1	6	1	-2	-4
O=C1C(NC(=O)N2c3ccccc3C=Cc3ccccc32)CCCCN1Cc1cccc(Cl)c1 (centres undefined)	.	.	.	.	2	.	.	.	.
Cc1cc(NS(=O)(=O)c2ccc(NC(=O)CSc3nnc(-c4ccccn4)n3-c3ccccc3)cc2)nc(C)n1	.	.	.	.	-4	.	.	.	.
SMILES	3CLpro inhibitor	Anthrax LF prot	BoNT-A LC inh2	Bead autofluor	CCHFV vOTU inh	BoNT-F LC inh	BoNT-A LC CP1	BoNT-F LC CP1	Anthrax LF CP1
COC(=O)C1CN(C2CCCC2)CCS(=O)(=O)N1Cc1ccccc1 (centres undefined)	.	.	.	.	2	.	.	.	.
Nc1nc2ccccc2n1CCOc1ccc(F)cc1	-1	-1	-4	4168	-8	42*	-1	-2	3
COP(=O)(OC)C(Cc1ccccc1)NC(=O)CNC(=O)OCc1ccccc1 (centres undefined)	.	.	.	.	-1	.	.	.	.
Fc1ccc(CNn2cnnc2SCc2ccc(F)cc2)cc1	3	14	1	6004	9	1	.	.	.
COc1cc(OC)cc(C(=O)NCc2ccc3[nH]c(C)cc3c2)c1	-2	-22	48*	2898	2	-60	-1	-6	-3
O=C(O)c1ccc(NS(=O)(=O)c2ccc(C(=O)Nc3ccccc3)cc2)cc1	1	3	-4	6786	-1	-4	1	0	3
O=C(NCc1ccccc1)C(c1ccc(F)cc1)N(Cc1ccc2c(c1)OCO2)C(=O)Cn1nnc(-c2cccs2)n1 (centres undefined)	1	3	3	3945	9	51*	-1	-9	0
Cc1cc(C)n(-c2nnc(NC34CC5CC(CC(C5)C3)C4)nn2)n1	1	20	52*	2849	1	11	16	-6	21
COc1ccccc1Cn1c(C)nc2ccccc21	0	-12	1	4417	-18	39*	-1	-2	-1
Cc1ccc(NC(=O)Cc2ccc(Cl)cc2)nc1	.	47*	3	?	-10	?	-2	-6	-1
Cc1cc([N+](=O)[O-])nn1Cc1ccccc1F	-2	1	0	2525	3	35*	0	0	1
CCOC(=O)[C@]12CCCC=C1N(CCCOC)C(=O)[C@@H]2CC(=O)NCC12CC3CC(CC(C3)C1)C2	.	.	.	.	2	.	.	.	.
O=C(NC1CCCCN(Cc2cccc(F)c2)C1=O)c1cccc(F)c1 (centres undefined)	.	.	.	.	1	.	.	.	.
Cc1cc(C)c(NC(=O)C2CCCO2)c(C)c1NC(=O)C1CCCO1 (centres undefined)	-4	-7	-2	2848	12	38*	0	-4	-6
Cc1cc(=O)oc2c(CN3CCCCC3)c(O)c(Cl)cc12	-5	-5	0	2952	-213	-3	.	.	.
COc1ccc(OC)c(S(=O)(=O)N2CCC(C(=O)N3CCN(C4CCCCC4)CC3)CC2)c1	.	.	.	.	-8	.	.	.	.
CCN(CCC(=O)O)c1ccccc1	4	0	0	3322	-5	-3	.	.	.
c1ccc(-c2ccccc2C2Cc3nnccc3CN2)cc1 (centres undefined)	.	.	.	.	0	.	.	.	.
Cc1nn(CCC(=O)NNC(=O)Nc2ccc(Cl)cc2)c(C)c1[N+](=O)[O-]	.	.	.	.	15	.	.	.	.
O=C(NCc1ccccc1F)C1C2C=CC3(CN(Cc4ccccc4)C(=O)C13)O2 (centres undefined)	.	.	.	.	-6	.	.	.	.
COc1cc(/C=C2/C(=O)N(c3ccc(Br)cc3)N=C2C)cc([N+](=O)[O-])c1O	-2	.	.	.	.	.	.	.	.
